The results in this text go back to PubChem BioAssay (NCI).

Compounds without any hit were thinned out: in the full panel of roughly 83,000, 20% have a hit.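 How to read the values: 0–100, growth inhibition (40 = 60% inhibited); 0, no net growth; -100 to 0, cell death (-40 = 40% of starting cells died; -100 = all dead).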 Activity calls are given as the source filed them.

This assay has as its system OVCAR-8 ovarian. The assay can be described thus: NCI-60 one-dose screen, 48 h (100 = growth as untreated, 0 = no growth, -100 = all killed). The settings on record: 10 µM unless noted. As for the experimental part: Growth inhibition of the OVCAR-8 human tumor cell line is measured as a screen for anti-cancer activity. Cells are grown in 96 well plates and exposed to the test compound for 48 hours. Compounds are tested at a single concentration, which is 10^-5 M for most compounds. The reported endpoint is percent growth (GI% or GIPRCNT), where numbers from 0 - 100% represent growth inhibition, and numbers from -100% - 0 represent cell death. For example, a value of 40 represents 60% growth inhibition. A value of 0 means no net growth occurred over the course of the experiment. A value of -40 indicates 40% of cells at the beginning of the experiment died by the end of the experiment. A value of -100 means all cells are dead at the end of the experiment.
NCI-60 Human Tumor Cell Lines Screen was performed using the standard one-dose NCI protocol, which is described in more detail at https://dtp.cancer.gov/discovery_development/nci-60/default.htm.
Compounds with GIPRCNT values below 10 were considered active. Activity score was based on GIPRCNT using the following formula: […]
Score is 0 for GIPRCNT values of 100 or above, 50 for GIPRCNT values of 0, and 100 for GIPRCNT values of -100.
Consider `C=C1c2c(C)nn(-c3ccc(NC(C)=O)cc3)c2N(C)C23CC1C1(C)c4c(C)nn(-c5ccc(NC(C)=O)cc5)c4N(C)C(C)(CC12)C3` (stereo not given), for which the growth was 40.8% (inactive).

`O=C1Nc2ccccc2/C1=N/N=C/c1c[nH]c2ccccc12`: the growth is 70.4% (inactive).

Consider `O=C(/C=C/C12c3ccccc3C(c3ccccc31)C1C(=O)NC(=O)C12)c1ccccc1` (stereo not given), for which the growth is 27.3% (inactive).

For the compound `O=C(c1ccccc1)c1ccc(Cl)c([N+](=O)[O-])c1`, the growth is 97.8% (inactive).

As to `C(=C\c1nc2ccccc2[nH]1)/c1nc2ccccc2[nH]1`, the growth is 97.6% (inactive).

Take `CC(=[N-])N1CCC[C@@H](Nc2c3ccccc3nc3ccccc23)C1.[Cl][Pt].[NH-]CCC[NH-]`: the growth was 39.1% (inactive).

For the compound `Cc1ccc(C)c2c1C(=O)OC2=O`, the growth was 106% (inactive).

`CCCCCCCCc1cc[n+](CC(=O)c2ccc(Br)cc2)cc1`: the growth is -65.8% (active).

As for `CCOC(=O)c1nnn(C(Cc2ccccc2Cl)C(=O)OCC)c1C` (stereo not given), the growth was 96.7% (inactive).

With `O=C1N(c2ccccc2)C(=S)N[C@]12[C@H](c1ccccc1)C1CCCN1[C@]21C(=O)NC2C=CC(Cl)=C[C@H]21` (stereo not given in full), the growth is 78.3% (inactive).

Regarding `COC(=O)/C(=C\c1ccc(OC)cc1)C(=O)N1c2ccccc2Sc2ccccc21`, the growth is 64.4% (inactive).

`C/C(=N\NC(=O)Cn1c(-c2ccc(S(C)(=O)=O)cc2)nc2cc(Cl)ccc21)c1ccc(Cl)cc1`: the growth is 79.5% (inactive).

On to `CCCCCOC(=O)c1cccc(NC(=O)CN(CC)CC)c1`, for which the growth is 103% (inactive).

Consider `COc1ccc(/C=C2\C=C(c3ccccc3)N(CCc3ccccc3)C2=O)cc1OC`, for which the growth is 25.9% (inactive).

As for `Cc1cc(=O)[nH]c(N/N=C/c2cc(Br)ccc2O)n1`, the growth is 16.7% (inactive).

For the compound `COc1cc2c(cc1OC)-c1ccc3cc4c(cc3c1N(CCCN1CCCCC1)C2)OCO4`, the growth is 32.6% (inactive).

Turning to `CCN(CCO)CC(=O)c1cc(Cl)cc(Cl)c1Cl`, the growth was 103% (inactive).

For the compound `COc1cccc(/C=C2\COc3ccc(O)cc3C2=O)c1OC`, the growth was 69% (inactive).

As to `CCNCCNc1cc(-c2ccc(C(=O)OC)cc2)c(C#N)c2nc3ccccc3n12`, the growth is 31.5% (inactive).

In the case of `CC(=O)Nc1cccc(C2=CC(c3ccc(C)cc3)n3ncnc3N2)c1` (stereo not given), the growth is 101% (inactive).

In the case of `O=C(NCc1cn(Cc2cccc(Oc3ccccc3)c2)nn1)c1cccnc1NCc1ccc(Cl)cc1`, the growth was 32.6% (inactive).

For the compound `Cc1c(C)c2c(c(C)c1NC(=O)/C=C\C(=O)O)CCC(C)(CCCC(C)CCCC(C)CCCC(C)C)O2` (stereo not given), the growth is 35.9% (inactive).

With `COc1cc(C2CC(=O)Nc3n[nH]c(-c4ccccc4)c32)cc(OC)c1OC` (stereo not given), the growth was 80.1% (inactive).

For `Nc1ccc(S(=O)(=O)Nc2ccsc2-c2nc(-c3ccccc3)no2)cc1`, the growth was 59.7% (inactive).

Take `CCCCS(=O)(=O)Oc1ccc(-c2nc(C)c(C(=O)OCC)s2)cc1C=O`: the growth was 45.4% (inactive).

Take `COc1cc(/C=C/C(=O)c2cccc(-n3cc(-c4ccc(Cl)cc4)[nH]c3=O)c2)cc(OC)c1OC`: the growth is 29.3% (inactive).

As to `COC(=O)CNC(=O)C(=O)c1c(O)c(O)c(C(C)C)c2cc(C)c(-c3c(C)cc4c(C(C)C)c(O)c(O)c(C(=O)C(=O)NCC(=O)OC)c4c3O)c(O)c12`, the growth is 13% (inactive).

As for `C=C(C)[C@@H]1CC[C@@]2(C(=O)O)CC[C@]3(C)C(CCC4[C@@]5(C)CCC(OS(=O)(=O)c6ccccc6)C(C)(C)C5CC[C@]43C)C12` (stereo not given in full), the growth is 38.1% (inactive).

As for `Clc1ccc2c(NCCCN3CCN(c4nc(N5CCOCC5)nc5ccccc45)CC3)ccnc2c1`, the growth is 16.1% (inactive).

Consider `CCNCCNc1cc(-c2cccc(C(F)(F)F)c2)c(C#N)c2nc3ccccc3n12`, for which the growth is -39.7% (active).

As for `N#Cc1c(NC(=O)c2cccc(C(F)(F)F)c2)sc2c1CCC(=O)C2`, the growth was 10.4% (inactive).

With `Cc1cc(NS(=O)(=O)c2ccccc2)c(OS(=O)(=O)c2ccccc2)cc1C`, the growth was 95.1% (inactive).

Consider `O=C(NCc1cccnc1)c1cc(-c2csc3c(=O)cc(N4CCOCC4)oc23)cc2c1OCCO2`, for which the growth was 38% (inactive).

With `Clc1ccc2c(NCCCN3CCN(c4nc(-n5ccnc5)nc5ccccc45)CC3)ccnc2c1`, the growth was 84.2% (inactive).

`COc1cc(-c2ccc(N=Nc3c(O)c(C(=O)Nc4ccccc4OC)cc4ccccc34)c(OC)c2)ccc1N=Nc1c(O)c(C(=O)Nc2ccccc2OC)cc2ccccc12`: the growth was 99.3% (inactive).

In the case of `Oc1[nH]c2ccccc2c1/C=c1/cc2c(c(-c3ccc(F)cc3)n1)=Nc1ccccc1-2`, the growth was -19.6% (active).

For the compound `COc1ccc(/C=N/NC(=O)Cn2c(-c3ccc(S(C)(=O)=O)cc3)nc3cc(Cl)ccc32)cc1`, the growth was 19.7% (inactive).

As for `O=C1C=CC(=Nc2cc(Br)c(O)c(Br)c2)C=C1`, the growth was 66.7% (inactive).

Turning to `Fc1ccc(Nc2ccc3cc(OCCCN4CCOCC4)ccc3n2)cc1F`, the growth is 66.8% (inactive).

As for `COC1=CC(c2ccc[nH]2)=N/C1=C\c1[nH]c(C)c(C(=O)OCCn2cc(CCC[C@@H]3Cc4cc(O)ccc4C4CC[C@]5(C)[C@@H](O)CC[C@H]5C43)nn2)c1C` (stereo not given in full), the growth was 96.3% (inactive).
